{"source": "ChEMBL document CHEMBL4513216", "about": "“Probing the Open Global Health Chemical Diversity Library for Multistage-Active Starting Points for Next-Generation Antimalarials” (ACS Infect Dis, 2020)", "note": "In all, about 69,000 compounds went through this assay and about 8,600 (12%) showed an effect of 50% or more. This excerpt belongs to a sample that is enriched for strong results."}
{"tested_on": "Plasmodium berghei", "test": "Screen against P. berghei liver stage (PbLuc), transformed with Luciferase, at 10uM", "assay_type": "functional, HepG2", "conditions": "tested at 10 uM", "units": {"INHIBITION": "%"}}
{"smiles": "Cc1ncc2c(n1)CN(C=C1NN=C(c3occc3C)O1)CC2", "INHIBITION": 47.6}
{"smiles": "COc1cc2c(nn1)CCN(Cc1ncc(C(C)(C)C)o1)C2", "INHIBITION": 18.9}
{"smiles": "CO[C@H]1CN(C(=O)OC(C)(C)C)CC1NCc1ccn(C)c1", "note": "(stereo not given in full)", "INHIBITION": 39.6}
{"smiles": "COC(=O)[C@H]1C[C@@H](O)CCN1S(=O)(=O)c1ccc(F)cc1F", "INHIBITION": 34.2}
{"smiles": "Cc1ccnc(C2CCN(c3ccnc(C)n3)C2)n1", "note": "(stereo not given)", "INHIBITION": 10.9}
{"smiles": "Cc1nn(C)c(C)c1C1CCCN1Cc1cn2ccsc2n1", "note": "(stereo not given)", "INHIBITION": 74}
{"smiles": "CC1(NC(=O)Cc2csc(-c3ccccc3Cl)n2)CCS(=O)(=O)C1", "note": "(stereo not given)", "INHIBITION": 34.6}
{"smiles": "CN1CCN(c2cc(CNCc3cccc4c3OCO4)ccn2)CC1", "INHIBITION": 73.9}
{"smiles": "c1ccc(Cn2ccnc2CNCC2CCCN2c2cccnn2)cc1", "note": "(stereo not given)", "INHIBITION": 4.71}
{"smiles": "Cc1ccsc1CN(C)Cn1nccc1-c1cccnc1", "INHIBITION": 5.79}
{"smiles": "c1ccc(-c2nnc3n2CCN(Cc2ccc4c(c2)OCCO4)C3)cc1", "INHIBITION": 33.7}
{"smiles": "CCNC(=O)C1(Cc2cc(-c3ccccc3)no2)CCCN(C(C)=O)C1", "note": "(stereo not given)", "INHIBITION": 42.5}
{"smiles": "NC(=O)C1CCCN1Cc1cccc(NC(=O)c2cccs2)c1", "note": "(stereo not given)", "INHIBITION": -8.22}
{"smiles": "O=C(c1ccco1)N1C[C@@H]2[C@@H](C1)OCC(=O)N2Cc1cccnc1", "INHIBITION": 35.8}
{"smiles": "COCCN(C)C(=O)c1ccccc1-n1cc(CN(C)C)cn1", "INHIBITION": -29.8}
{"smiles": "O=C(Cc1ccsc1)N1CCc2ncc(Cn3cccn3)n2CC1", "INHIBITION": 42.7}
{"smiles": "CNc1nc(N2CCN(CC=C(C)C)C(CCO)C2)nc2c1CCC2", "note": "(stereo not given)", "INHIBITION": 68.6}
{"smiles": "COc1cc(C(=O)NS(=O)(=O)c2cccc(C#N)c2)cc(OC)c1C", "INHIBITION": 22.3}
{"smiles": "O=c1ccc2c(n1CC1CCOCC1)CCN(Cc1ccoc1)CC2", "INHIBITION": 5.41}
{"smiles": "Cc1nc(CNC(=O)N2CCN(c3ccc(Cl)cn3)CC2)no1", "INHIBITION": 49.1}
{"smiles": "Cc1cnc(N2C[C@@H]3CN(Cc4ccco4)CCC[C@]3(C(=O)O)C2)nc1", "INHIBITION": 15.3}
{"smiles": "O=C(CNC(=O)c1ccccc1Cl)Nc1nccs1", "INHIBITION": -9.72}
{"smiles": "Cc1n[nH]c2c1C(c1ccncc1)SCC(=O)N2", "note": "(stereo not given)", "INHIBITION": 23.5}
{"smiles": "c1cc(-c2ccc3c(c2)CCC32CCNCC2)ccn1", "INHIBITION": 57.1}
{"smiles": "Cc1ccc(S(=O)(=O)NCC2COCc3c(C)nnn3C2)cc1F", "note": "(stereo not given)", "INHIBITION": 24.5}
{"smiles": "CCn1cc(-c2cc(C(F)(F)F)nc(NC3CCCC3)n2)c(C)n1", "INHIBITION": 68.7}
{"smiles": "CSC1(CNC(=O)NC(C)c2ccc(F)c(F)c2)CCOCC1", "note": "(stereo not given)", "INHIBITION": 65.3}
{"smiles": "CCc1nn(C)c(Cl)c1CN1C[C@@H](NC(=O)N(C)C)[C@H](C(C)C)C1", "INHIBITION": 59.7}
{"smiles": "CN1[C@H](CN2CCCC2)C[C@@H]2CN(C(=O)c3ccsc3)CC[C@@H]21", "INHIBITION": 28.4}
{"smiles": "CCN(CCNS(=O)(=O)N1CCOCC1)C(=O)OC(C)(C)C", "INHIBITION": 41.3}
